Measured values: PubChem BioAssay (EPA / NIEHS)
Records with an inconclusive call do not appear. Calls of active or inactive are those of the source. Rule for the calls: active = hit-call score of the fitted dose curve at least 0.9, where 1 is the maximum; inconclusive = response in the unintended direction; inactive = score below 0.9.

How the values were obtained:
[1] = ATG_XTT_Cytotoxicity: Cytotoxicity Assessment in the Attagene TRANS-FACTORIAL HepG2 Assay (AID 2283584);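 for AC50: XTT signal for cell number as viability in transfected HepG2 cells; cells exposed to compound for 24 h before reading; active means loss of viability signal versus DMSO baseline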
Outline: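 24 h chemical exposure of reporter-transfected HepG2; XTT signal loss vs DMSO indicates cytotoxicity.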

[2] = TOX21_p53_BLA_p2_viability: Viability Assessment in the Tox21 HCT-116 p53 Agonism Beta-lactamase Assay, Phase 2 (AID 2283591);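 note: compound exposure lasted 16 h at 37 °C; actives lower the ATP signal meaning cytotoxicity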
Outline: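 HCT-116 p53-bla cells (4000/well) rested 5 h at 37C, then received compounds in DMSO (217-fold dilution) for 16 h at 37C, 5% CO2. After the CCF4 read, CellTiter-Glo was added; ATP luminescence was read after 30 min at room temperature.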

Q: Which outcome [1] does the source give for `CC(C)(C)C1CCCCC1=O` (configuration not stated) here?
A: The outcome was “inactive”.

Q: Which outcome [1] does the source give for `COc1ccc(NC(C)=O)cc1N` here?
A: Its outcome is “inactive”.

Q: Which outcome [1] does the source give for `CCCCCCCCCCCCCCCCCC#N` here?
A: The outcome was “inactive”.

Q: With `CCCC(C)CCC(C)=O` (configuration not stated) as the compound, how does the outcome [1] read?
A: Its outcome is “inactive”.

Q: Which outcome [1] does the source give for `COCCCOCCCOC` here?
A: The outcome was “inactive”.

Q: Which outcome [1] does the source give for `O=CC1CC1` here?
A: The outcome was “inactive”.

Q: For `CC(=O)OC1C2(C)CCC(C2)C1(C)C` (configuration not stated), which outcome [1] is on record?
A: Its outcome is “inactive”.

Q: Which outcome [1] does the source give for `O=C(O)C(c1ccc(Cl)cc1)c1ccc(Cl)cc1` here?
A: The outcome was “inactive”.

Q: For `CCN(CCO)c1cccc(C)c1`, which outcome [1] is on record?
A: Its outcome is “inactive”.

Q: Which outcome [1] does the source give for `C=C[Si](OC(C)=O)(OC(C)=O)OC(C)=O` here?
A: The outcome was “inactive”.

Q: Which outcome [1] does the source give for `CCc1nccnc1C` here?
A: The outcome was “inactive”.

Q: With `CCc1c(C(=O)O)c(=O)cnn1-c1ccc(Cl)cc1` as the compound, how does the outcome [1] read?
A: The outcome was “inactive”.

Q: Which outcome [1] does the source give for `O=S(=O)(O)c1cc(S(=O)(=O)O)c2ccc3c(S(=O)(=O)O)cc(S(=O)(=O)O)c4ccc1c2c43` here?
A: Its outcome is “inactive”.

Q: With `O=P(O)(O)Oc1ccccc1` as the compound, how does the outcome [1] read?
A: Its outcome is “inactive”.

Q: With `CCCCCCCCCCc1ccccc1` as the compound, how does the outcome [1] read?
A: The outcome was “inactive”.

Q: For `Cc1ccc2oc(=O)ccc2c1`, which outcome [1] is on record?
A: The outcome was “inactive”.

Q: For `O=C1Nc2ccccc2C1(c1ccc(O)cc1)c1ccc(O)cc1`, which outcome [1] is on record?
A: Its outcome is “inactive”.

Q: With `C=C(C)[C@H]1CC=C(C)CC1` as the compound, how does the outcome [1] read?
A: The outcome was “inactive”.

Q: And the outcome [2]?
A: Its outcome is “inactive”.

Q: With `Nc1ccc(Oc2ccc(N)c(N)c2)cc1` as the compound, how does the outcome [1] read?
A: The outcome was “inactive”.

Q: Which outcome [1] does the source give for `CC(=O)OCC(C)OC(C)=O` (configuration not stated) here?
A: The outcome was “inactive”.

Q: Which outcome [1] does the source give for `C=CCOCC(O)CCl` (configuration not stated) here?
A: Its outcome is “inactive”.

Q: For `O=CN1CCCCC1`, which outcome [1] is on record?
A: The outcome was “inactive”.

Q: Which outcome [1] does the source give for `O=C(O)Cc1c(Cl)ccc(Cl)c1Cl` here?
A: The outcome was “inactive”.

Q: Which outcome [1] does the source give for `C[Si](C)(C)O[Si](O)(O)O` here?
A: The outcome was “inactive”.

Q: With `CC1(C)[C@H]2CC[C@]1(C)C(=O)C2` as the compound, how does the outcome [1] read?
A: The outcome was “inactive”.

Q: Which outcome [1] does the source give for `O=C1CCCCCCCCCCC(=O)OCCO1` here?
A: The outcome was “inactive”.

Q: Which outcome [1] does the source give for `CCOC(=O)c1ccccc1C(=C1C=C(Br)C(=O)C(Br)=C1)c1cc(Br)c(O)c(Br)c1` here?
A: Its outcome is “inactive”.

Q: For `C[Si](C)O[Si](C)(C)O[Si](C)(C)O[Si](C)C`, which outcome [1] is on record?
A: The outcome was “inactive”.

Q: With `CCCCCCCCCCOC(C)=O` as the compound, how does the outcome [1] read?
A: Its outcome is “inactive”.

Q: For `OCCNCc1ccccc1`, which outcome [1] is on record?
A: Its outcome is “inactive”.

Q: For `O=C(O)c1cc(Cl)cc([N+](=O)[O-])c1Cl`, which outcome [1] is on record?
A: The outcome was “inactive”.

Q: For `CCN(Cc1cccc(S(=O)(=O)O)c1)c1ccc(C(=C2C=CC(=[N+](CC)Cc3cccc(S(=O)(=O)[O-])c3)C=C2)c2ccccc2)cc1`, which outcome [1] is on record?
A: The outcome was “inactive”.

Q: Which outcome [1] does the source give for `CCN(CC#N)c1cccc(C)c1` here?
A: Its outcome is “inactive”.

Q: With `NC(=O)OCC(COC(N)=O)c1ccccc1` as the compound, how does the outcome [1] read?
A: Its outcome is “inactive”.

Q: Which outcome [1] does the source give for `CCN(CC)c1ccc(C(=O)c2ccccc2C(=O)O)c(O)c1` here?
A: Its outcome is “inactive”.

Q: With `NNC(=O)c1cccc(C(=O)NN)c1` as the compound, how does the outcome [1] read?
A: The outcome was “inactive”.

Q: Which outcome [1] does the source give for `COc1ccc([C@@H]2CC(=O)c3c(O)cc(O[C@@H]4O[C@H](CO[C@@H]5O[C@@H](C)[C@H](O)[C@@H](O)[C@H]5O)[C@@H](O)[C@H](O)[C@H]4O)cc3O2)cc1OC` here?
A: The outcome was “inactive”.

Q: Which outcome [1] does the source give for `Nc1ccc(N=Nc2ccccc2)c(N)n1` here?
A: The outcome was “inactive”.

Q: And the outcome [2]?
A: The outcome was “inactive”.

Q: Which results are given for `[Cl][Bi]([Cl])([c]1ccccc1)([c]1ccccc1)[c]1ccccc1`?
A: AC50 [1]: 7.84 µM (active); AC50 [2]: 13.9 µM (active)

Q: With `CN(C)CCCN(C)C` as the compound, how does the outcome [1] read?
A: The outcome was “inactive”.

Q: What about the outcome [2] of the same compound?
A: Its outcome is “inactive”.

Q: With `CCCCCCOc1cc(C)c(O)c(C)c1C` as the compound, how does the outcome [1] read?
A: Its outcome is “inactive”.

Q: What about the outcome [2] of the same compound?
A: Its outcome is “inactive”.

Q: For `CCCNC(=O)NS(=O)(=O)c1ccc(Cl)cc1`, which outcome [1] is on record?
A: Its outcome is “inactive”.

Q: And the outcome [2]?
A: Its outcome is “inactive”.

Q: With `O=C(Oc1ccccc1)c1ccc2ccccc2c1O` as the compound, how does the outcome [1] read?
A: The outcome was “inactive”.

Q: What about the outcome [2] of the same compound?
A: The outcome was “inactive”.

Q: What does the source list for `CCC(CO)CO`?
A: outcome [1]: inactive; outcome [2]: inactive

Q: Which outcome [1] does the source give for `Nc1cccc(C(F)(F)F)c1` here?
A: The outcome was “inactive”.

Q: What about the outcome [2] of the same compound?
A: Its outcome is “inactive”.

Q: What does the source list for `Cc1cc(C)c(C)c(C)c1`?
A: outcome [1]: inactive; outcome [2]: inactive

Q: With `N=c1ccn2c(n1)O[C@H]1[C@H](O)[C@@H](CO)O[C@H]12` as the compound, how does the outcome [1] read?
A: The outcome was “inactive”.

Q: What about the outcome [2] of the same compound?
A: The outcome was “inactive”.

Q: For `CC(=O)Oc1ccc(C)cc1`, which outcome [1] is on record?
A: Its outcome is “inactive”.

Q: And the outcome [2]?
A: Its outcome is “inactive”.

Q: For `Cc1oncc1C(=O)Nc1ccc(C(F)(F)F)cc1`, which outcome [1] is on record?
A: Its outcome is “inactive”.

Q: What about the outcome [2] of the same compound?
A: Its outcome is “inactive”.

Q: What does the source list for `O=Cc1ccc(CO)o1`?
A: outcome [1]: inactive; outcome [2]: inactive

Q: Which results are given for `CC(=O)Oc1ccc(C(C)=O)cc1`?
A: outcome [1]: inactive; outcome [2]: inactive

Q: For `CCCCCCCCCCC=CC#N`, which outcome [1] is on record?
A: Its outcome is “inactive”.

Q: And the outcome [2]?
A: Its outcome is “inactive”.

Q: What does the source list for `C=C(C)C(=O)OCC(C)C`?
A: outcome [1]: inactive; outcome [2]: inactive

Q: With `O=c1cc[nH]c(=S)[nH]1` as the compound, how does the outcome [1] read?
A: Its outcome is “inactive”.

Q: What about the outcome [2] of the same compound?
A: Its outcome is “inactive”.

Q: Which outcome [1] does the source give for `O=C1C=CC(=O)O1` here?
A: The outcome was “inactive”.

Q: And the outcome [2]?
A: The outcome was “inactive”.

Q: Which outcome [1] does the source give for `O=c1n(CCO)c(=O)n(CCO)c(=O)n1CCO` here?
A: The outcome was “inactive”.

Q: And the outcome [2]?
A: Its outcome is “inactive”.

Q: With `O=S(=O)(O)CC(O)CCl` (configuration not stated) as the compound, how does the outcome [1] read?
A: Its outcome is “inactive”.

Q: And the outcome [2]?
A: The outcome was “inactive”.

Q: For `CCOC(=O)NNc1nncc2ccccc12`, which outcome [1] is on record?
A: Its outcome is “inactive”.

Q: What about the outcome [2] of the same compound?
A: Its outcome is “inactive”.

Q: Which outcome [1] does the source give for `CCC(Cc1ccccc1)(C(=O)c1ccc(N2CCOCC2)cc1)N(C)C` (configuration not stated) here?
A: The outcome was “inactive”.

Q: And the outcome [2]?
A: The outcome was “inactive”.

Q: What does the source list for `CC(=O)c1ccc2c(c1)CCCC2`?
A: outcome [1]: inactive; outcome [2]: inactive

Q: With `O=C1CCCCCN1SSN1CCCCCC1=O` as the compound, how does the outcome [1] read?
A: Its outcome is “inactive”.

Q: And the outcome [2]?
A: Its outcome is “inactive”.

Q: What does the source list for `CCOC(=O)CC(C(C)=O)C(C)=O`?
A: outcome [1]: inactive; outcome [2]: inactive

Q: What does the source list for `COC(=O)C1=C(C)NC(C)=C(C(=O)OCC(C)C)C1c1ccccc1[N+](=O)[O-]` (configuration not stated)?
A: outcome [1]: inactive; outcome [2]: inactive

Q: Which results are given for `O=c1[nH]c(=O)c2[nH]c(=O)[nH]c2[nH]1`?
A: outcome [1]: inactive; outcome [2]: inactive
